# Inconclusive results are not listed. Where a call stands in place of a potency, no number is given. Active and inactive are the calls of the source. Unless noted, calls come from the whole dose curve; as a rule, active = well fitted curve in the direction sought with a large enough effect in the repeat runs; inconclusive = weak or mixed curves; inactive = no such curve, though single readings can be large; an effect the other way counts as inactive or inconclusive.
# Assays:
# [1] = qHTS assay to test for compound auto fluorescence at 535 nm (green) in HEK293 cells (AID 720680)
# [2] = qHTS assay to test for compound auto fluorescence at 460 nm (blue) in HEK293 cell free culture (AID 720681)
# In short: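 Blue fluorescence (Ex 405/Em 460 nm, triamterene-equivalent) was read immediately after pin transfer of compound or DMSO into medium (DMEM, 10% FBS) without cells.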
# [3] = qHTS assay to test for compound auto fluorescence at 535 nm (green) in HEK293 cell free culture (AID 720682)
# In short: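 Using fluorescein as calibrant, autofluorescence was quantified at 485/535 nm in cell-free DMEM containing 10% FBS after pintool addition of compound or vehicle.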
# [4] = qHTS assay to test for compound auto fluorescence at 590 nm (red) in HEK293 cell free culture (AID 720683); note: potency is the fitted concentration of half-maximal effect
# In short: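 Red-channel autofluorescence of compounds in culture medium (DMEM, 10% FBS), no cells, measured at 540/590 nm. Rose Bengal sodium is the reference fluorophore for equivalence.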
# [5] = qHTS assay to test for compound auto fluorescence at 590 nm (red) in HepG2 cell free culture (AID 720684); note: potency is the fitted concentration of half-maximal effect
# In short: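 Plate contents were MEM with 10% FBS plus test compound or DMSO, no cells. Fluorescence was recorded with 540 nm excitation and 590 nm emission.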
# [6] = qHTS assay to test for compound auto fluorescence at 460 nm (blue) in HepG2 cell free culture (AID 720685)
# In short: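 Compound (23 nL) or DMSO pinned into cell-free MEM with 10% FBS; blue fluorescence read at 405/460 nm excitation/emission, expressed as auto-fluorescence equivalency to triamterene.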
# [7] = qHTS assay to test for compound auto fluorescence at 535 nm (green) in HepG2 cell free culture (AID 720686)
# [8] = qHTS assay to test for compound auto fluorescence at 460 nm (blue) in HepG2 cells (AID 720687)
# In short: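 Blue-channel autofluorescence (Ex/Em 405/460 nm, triamterene-equivalent) was measured after 1 hr compound exposure at 37 C, 5% CO2. Cells were HepG2, plated overnight at 37 C in MEM plus 10% FBS.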
# [9] = qHTS assay to identify small molecule antagonists of the glucocorticoid receptor (GR) signaling pathway - cell viability counter screen (AID 720693); note: nearly all actives have a fitted effect of over 55% in size; note: potency is the fitted concentration of half-maximal effect
# [10] = qHTS assay for identifying genotoxic compounds that show differential cytotoxicity against isogenic chicken DT40 cell lines with known DNA damage response pathways - wild type cell line (AID 743012); note: nearly all actives have a fitted effect of over 60% in size; note: potency is the fitted concentration of half-maximal effect
# In short: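 First, wild type DT40 cells were plated at 300 per well and equilibrated about 0.5 h at 37 C/5% CO2. Next, compounds in DMSO were added and exposure lasted 40 h. Finally, CellTiter-Glo was added for 30 min at room temperature and luminescence recorded.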
# [11] = qHTS assay for identifying genotoxic compounds that show differential cytotoxicity against isogenic chicken DT40 cell lines with known DNA damage response pathways - Rev3 mutant cell line (AID 743014); note: nearly all actives have a fitted effect of over 55% in size; note: potency is the fitted concentration of half-maximal effect
# [12] = qHTS assay for identifying genotoxic compounds that show differential cytotoxicity against isogenic chicken DT40 cell lines with known DNA damage response pathways - Rad54/Ku70 mutant cell line (AID 743015); note: nearly all actives have a fitted effect of over 60% in size; note: potency is the fitted concentration of half-maximal effect
# [13] = qHTS assay to identify small molecule antagonists of the androgen receptor (AR) signaling pathway - cell viability counter screen (AID 743033; note: nearly all actives have a fitted effect of over 45% in size; note: potency is the fitted concentration of half-maximal effect)
# [14] = molecular target: Androgen receptor (Homo sapiens) (UniProt P10275); test: qHTS assay to identify small molecule antagonists of the androgen receptor (AR) signaling pathway (AID 743035; active = well fitted inhibition curve with a large enough effect in the signal ratio in the repeat runs, not every such curve was filed as active; the % refers to the signal ratio; note: potency is the fitted concentration of half-maximal effect)
# In short: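 Beta-lactamase FRET read (2 h RT incubation with LiveBLAzer B/G) following 16 h of compound plus R1881 treatment of AR-UAS-bla HEK293 cells, which had been pre-incubated 4 h at 37C.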
# [15] = molecular target: Androgen receptor (Homo sapiens) (UniProt P10275); test: qHTS assay to identify small molecule agonists of the androgen receptor (AR) signaling pathway using the MDA cell line (AID 743040; note: nearly all actives have a fitted effect of over 20% in size)
# In short: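 After a 5 h incubation at 37C and 0% CO2, MDA-kb2 reporter cells were dosed with compounds in DMSO and kept 16 h under the same conditions. Luciferase activity was then read as luminescence with ONE-Glo.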
# [16] = qHTS assay to identify small molecule antagonists of the androgen receptor (AR) signaling pathway using the MDA cell line - cell viability counter screen (AID 743041; note: nearly all actives have a fitted effect of over 45% in size; note: potency is the fitted concentration of half-maximal effect)
# In short: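 R1881-driven MDA-kb2 AR-luc cells, 3,000/well, were dosed with library compounds for 16 h; cell health came from CellTiter-Fluor fluorescence in the reporter wells.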
# Tags give direction and shape of the fitted curve or compound fluorescence and quenching.
# Androgen receptor (Homo sapiens), sequence (P10275 whole entry, looked up): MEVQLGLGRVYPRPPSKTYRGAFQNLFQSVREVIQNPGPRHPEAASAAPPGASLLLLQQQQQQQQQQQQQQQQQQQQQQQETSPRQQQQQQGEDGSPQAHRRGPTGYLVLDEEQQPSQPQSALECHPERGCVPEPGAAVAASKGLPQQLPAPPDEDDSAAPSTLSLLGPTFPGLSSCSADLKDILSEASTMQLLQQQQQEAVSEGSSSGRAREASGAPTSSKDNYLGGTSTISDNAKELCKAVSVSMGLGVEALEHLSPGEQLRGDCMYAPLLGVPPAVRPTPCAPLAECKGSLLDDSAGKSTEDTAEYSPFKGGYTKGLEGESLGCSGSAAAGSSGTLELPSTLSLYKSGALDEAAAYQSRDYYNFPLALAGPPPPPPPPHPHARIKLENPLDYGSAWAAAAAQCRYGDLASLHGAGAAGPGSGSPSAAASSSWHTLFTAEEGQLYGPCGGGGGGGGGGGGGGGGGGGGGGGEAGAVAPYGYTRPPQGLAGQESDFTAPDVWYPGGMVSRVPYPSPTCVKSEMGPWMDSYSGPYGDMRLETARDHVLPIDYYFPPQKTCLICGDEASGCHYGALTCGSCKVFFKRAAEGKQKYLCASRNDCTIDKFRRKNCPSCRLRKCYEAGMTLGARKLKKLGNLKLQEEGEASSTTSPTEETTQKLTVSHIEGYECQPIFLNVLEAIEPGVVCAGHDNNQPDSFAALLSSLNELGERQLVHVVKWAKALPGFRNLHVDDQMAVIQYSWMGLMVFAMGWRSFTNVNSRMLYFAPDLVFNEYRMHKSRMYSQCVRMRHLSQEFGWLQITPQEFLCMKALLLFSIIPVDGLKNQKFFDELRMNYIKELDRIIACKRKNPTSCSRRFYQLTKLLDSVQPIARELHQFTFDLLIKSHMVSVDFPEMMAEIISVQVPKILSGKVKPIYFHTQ
Structure (SMILES),outcome [1],Potency [2],outcome [3],Potency [4],Potency [5],Potency [6],Potency [7],Potency [8],Potency [9],Potency [10],Potency [11],Potency [12],Potency [13],Potency [14],Potency [15],Potency [16]
C=CC(=O)OCC(CO)(COCC(COC(=O)C=C)(COC(=O)C=C)COC(=O)C=C)COC(=O)C=C,inactive,inactive,inactive,inactive,inactive,inactive,inactive,inactive,4.31 µM (active),0.34 µM (active),0.428 µM (active),0.303 µM (active),3.84 µM (active),1.93 µM (active),inactive,1.2 µM (active)
CCc1cc(SCc2sc(-c3ccc(C(F)(F)F)cc3)nc2CN2CCN(c3ccc(OC)cc3)CC2)ccc1OCC(=O)O,inactive,inactive,inactive,inactive,inactive,inactive,inactive,inactive,49 µM (active),43.3 µM (active),61.1 µM (active),30.6 µM (active),5.49 µM (active),,,inactive
CCCCCCCCCCn1cc[n+](CCCCCCCCCC)c1C,inactive,inactive,inactive,inactive,inactive,inactive,inactive,inactive,13.8 µM (active),0.273 µM (active),0.109 µM (active),0.122 µM (active),4.37 µM (active),,inactive,24.4 µM (active)
CCN1/C(=C/C=C/c2sc3ccccc3[n+]2CC)Sc2ccccc21,inactive,inactive,inactive,11.2 µM [fluorescent] (active),14.1 µM [fluorescent] (active),inactive,inactive,inactive,21.3 µM (active),0.0266 µM (active),0.0298 µM (active),0.0266 µM (active),3.01 µM (active),,,0.75 µM (active)
CCCCCCCC/C=C/CCCCCCCC1=NCCN1CCO,inactive,inactive,inactive,inactive,inactive,inactive,inactive,inactive,49 µM (active),12.2 µM (active),13.7 µM (active),13.7 µM (active),,49 µM (active),inactive,inactive
COc1cc(-c2nc(NC(=O)c3cc4cc(C)cc(C)c4n3CC(=O)O)sc2CCC2CCCCC2)c(OC)cc1Cl,inactive,inactive,inactive,inactive,inactive,inactive,inactive,inactive,14.2 µM (active),35.3 µM (active),22.3 µM (active),22.3 µM (active),,5.65 µM (active),inactive,
NC(=O)CC[C@@H]1NC(=O)[C@H](Cc2ccccc2)NC(=O)[C@H](Cc2ccc(O)cc2)NC(=O)CCSSC[C@@H](C(=O)N2CCC[C@H]2C(=O)N[C@@H](CCCN=C(N)N)C(=O)NCC(N)=O)NC(=O)[C@H](CC(N)=O)NC1=O,inactive,inactive,inactive,inactive,inactive,inactive,inactive,inactive,inactive,inactive,inactive,inactive,inactive,,,inactive

# — PubChem BioAssay (Tox21)
